Screening data from PubChem.
MK inhibit = blocks S. pneumoniae mevalonate kinase. purified MK, PK/LDH-coupled NADH absorbance 340 nm. 65,000 tested, 0.48% active. inhibition, % at 10 µM;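 active = ranked among the strongest by inhibition in the single 10 µM screen, a fixed top-ranked set picked for dose follow-up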
Fluor 339 460 = intrinsic fluorescence of library compounds, ex339/em460 – biochemical, MLSMR library, data from DPM-DC assay, artefact control, profiling panel; compound autofluorescence, ex339/em460 nm, NADH buffer; active compounds read high; 1 = no-compound wells, NADH background; fluorescence fold increase at 10 µM; 65,000 tested, 5.5% active; AID 709;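 active = at 10 µM, mean starting fluorescence two-fold or more over control wells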;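 note: signal is the first read of a kinetic run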
PMK inhibit = blocks S. pneumoniae phosphomevalonate kinase. purified PMK, PK/LDH-coupled NADH absorbance 340 nm. inhibition, % at 10 µM. 65,000 tested, 0.49% active;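 active = top-ranked compounds by inhibition in the single 10 µM screen, taking a fixed number of the strongest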;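 note: 0% = full reaction with DMSO carrier and 100% = background rate without enzyme reaction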
NADH enzymes = inhibition of NAD/NADH coupling enzymes, library profiling. coupled PK/LDH NADH assays, four targets. IC50, µM (highest dose often 10 µM), for the others: top-dose inhibition. 65,000 tested, 0.02% active;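 active = single-dose screening hits from any of four coupled enzyme assays that gave an IC50 when retested across doses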;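 note: the DPM-DC format reads NADH fluorescence rather than 340 nm absorbance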
A340 absorber = absorbance at 340 nm; compound absorbance at 340 nm, fold over control; fold change at 10 µM; 65,000 tested, under 10 active; AID 708;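 active = at 10 µM dose, initial 340 nm absorbance at least 2 fold that of control wells; inactive = change under 2 fold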;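 note: initial absorbance extrapolated from kinetic A340 decline of NADH oxidation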
DPM-DC inhibit = blocks S. pneumoniae diphosphomevalonate decarboxylase; 65,000 tested, 0.49% active; purified DPM-DC, PK/LDH coupled NADH fluorescence; AID 556; calls only at 10 µM;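 active = the 320 compounds with the highest percent inhibition in the single-dose primary screen, excluding strongly autofluorescent ones, cut at about 32% in these data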;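 note: kinetic rate of NADH fluorescence loss reporting ADP formed by the decarboxylase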
Numbers without * were called inactive; i = inactive; x = no result given; + = active, no number. Only some compounds are listed: those with a hit (about 6.5% of all), similar ones and a draw of the others.

SMILES	MK inhibit	Fluor 339 460	PMK inhibit	NADH enzymes	A340 absorber	DPM-DC inhibit
Cn1c(=O)c2c(nc(N3CCOCC3)n2C)n(C)c1=O	0	1.1	26*	9%	1	i
COc1ccccc1Oc1coc2c(CN3CCN(C)CC3)c(O)ccc2c1=O	4	3*	11	3%	1	x
O=C(NCCCN1CCOCC1)c1cc2cc(Cl)cc(Cl)c2oc1=O	0	1.2	2	2%	1.1	i
CCNC(=O)Cc1ccc(NS(=O)(=O)c2ccc(F)cc2)cc1	0	1.1	0	0%	0.99	i
CCCCCC(=O)Nc1ccc2oc(-c3cncc(Br)c3)nc2c1	9	2.5*	7	15%	0.98	i
CN(C1CCCCC1)S(=O)(=O)c1ccccc1	6	1.1	5	5%	1	i
CCN(CC)C(=O)CSc1ncnc2c(-c3cccs3)nsc12	0	2.6*	10	11%	1.1	i
CCCc1cc(-c2[nH]ncc2-c2ccc3c(c2)OCCCO3)c(O)cc1O	5	1.1	7	4%	1	i
O=C(NCCN1CCOCC1)C1CCN(S(=O)(=O)N2CCCCC2)CC1	5	1	24	10%	1	i
COc1ccc2nc3c(cc2c1)c(NC(=O)C1CCCO1)nn3CC(C)C (stereo not drawn)	9	3.7*	7	8%	1	x
O=C(NC1CCCC1)c1ccc(S(=O)(=O)N2CCCC2)cc1	6	2.1*	11	2%	1	i
CCOc1ccccc1N1CCN(Cc2cccc(OC)c2OC)CC1	49*	1.1	2	17%	1.1	i
Cc1cc(C)c2c(n1)nn1c(NCCCn3ccnc3)cc(C)nc21	10	3.9*	9	10%	0.98	x
COc1ccc2nc(C)c(C(=O)OCCN(C)C)cc2c1	0	2.1*	2	7%	1	i
CCOC(=O)N1CCN(C(=O)c2cnn3c(C(F)F)cc(-c4ccc(C)cc4)nc23)CC1	0	2.9*	2	11%	1.1	i
COc1ccc(Cn2c(N)c(C#N)c3nc4ccccc4nc32)cc1OC	0	1.9	9	2%	1	x
COc1ccc(N(CC(=O)N2c3ccccc3CC2C)S(=O)(=O)c2c(C)nn(C)c2C)cc1 (stereo not drawn)	7	1.1	3	3%	1	i
CCOC(=O)C1=C(C)NC2=C(C(=O)CCC2)C1c1cccs1 (stereo not drawn)	12	1.6	0	8%	1.1	i
Cc1ccc2oc(=O)c3cc(C(=O)NCc4ccco4)sc3c2c1	4	2*	9	7%	1.1	x
Cc1cc(-c2ccccc2)c(C#N)c(N)n1	10	2.4*	8	4%	1	x
COc1ccccc1CN(Cc1cc2cc(C)ccc2[nH]c1=O)Cc1nnnn1CC1CCCO1 (stereo not drawn)	4	1.2	8	7%	1	i
Cn1c(=O)c2c(-c3ccccc3)n(N3CCOCC3)cc2n(C)c1=O	14	1.3	6	7%	1	i
N#Cc1nc(-c2ccc(OCc3ccccc3)cc2)oc1NCCCn1ccnc1	12	4*	15	14%	1	x
C=C(C)CSc1nnc([C@H](CCSC)NC(=O)OC(C)(C)C)o1	4	1.1	9	4%	1	i
CCN(CC)S(=O)(=O)c1cccc(C(=O)Nc2nc3cc4c(cc3s2)OCCO4)c1	0	2.1*	3	2%	1.1	x
SMILES	MK inhibit	Fluor 339 460	PMK inhibit	NADH enzymes	A340 absorber	DPM-DC inhibit
CN(C(=O)C1CCOC1)c1nnc(-c2ccccn2)s1 (stereo not drawn)	0	1.2	0	2%	1.1	i
COc1ccc(S(=O)(=O)NCCSCc2ccco2)cc1Cl	5	1.1	0	1%	1	i
NC(=O)C1CCCN(C(=O)Nc2cccc3ccccc23)C1 (stereo not drawn)	4	2.3*	0	4%	1.1	i
COc1ccc(NC(=O)c2oc3ccccc3c2NC(=O)c2ccc(OC)c(OC)c2)c(OC)c1	0	5*	13	7%	1.1	x
CN1CCN(S(=O)(=O)c2ccc3c4c(cccc24)C(=O)N3)CC1	2	2.1*	9	6%	1.1	x
O=C(CSCc1cccc(F)c1)N1CCN(c2ccccc2)CC1	7	1	25*	12%	1	i
CCC(=O)N(Cc1ccc2c(c1)OCO2)Cc1cc2cc(OC)ccc2[nH]c1=O	17	1.7	18	15%	1	i
Nc1nc2n(n1)C(c1cccs1)CC(c1ccc(F)cc1)N2 (stereo not drawn)	1	1.1	6	2%	1	i
CCCCCn1c(=O)[nH]c2cc(C(=O)O)ccc2c1=O	12	1.3	5	6%	1	i
CCOC(=O)c1nc(N)c(C(=O)OCC)[nH]1	6	2.3*	0	3%	1.1	x
O=C(NCC1OCCc2ccccc21)c1ccco1 (stereo not drawn)	4	1.1	10	5%	1	i
CCOC(=O)C1CCN(c2cc(C)nc3cc(-c4cccc(F)c4)nn23)CC1	4	2.6*	18	5%	0.98	x
N#Cc1cc2c(nc1SCc1nc3ccccc3[nH]1)CCC2	10	2.1*	13	16%	1	i
CCOC(=O)c1sc(=NC(=O)c2ccc(S(=O)(=O)N3CC(C)OC(C)C3)cc2)n(C)c1C (stereo not drawn)	11	3.9*	17	9%	1	i
Cc1ccc2cc3cc(C(=O)NCCCN4CCCCCC4)oc3nc2c1	0	5.1*	0	0%	1.1	x
CCN1CCN(CCCNC(=O)c2cn(CCOC)c(=O)c3c2c2ccccc2n3C)CC1	1	3*	6	4%	1	i
COC(=O)c1[nH]c2ccc(Cl)cc2c1NC(=O)CN1CCc2cc(OC)c(OC)cc2C1	8	1.5	6	6%	1	i
Cc1ccc(OCC(=O)N2CCN(C(=O)CCC3CCCC3)CC2)cc1	6	1	9	10%	0.99	i
O=C(OCc1nc2ccc(Cl)cc2n1CCO)c1ccc2c(c1)OCO2	0	1.1	11	5%	1	i
C=CCNc1nc(N(c2ccccc2)c2ccccc2)nc(-n2ccnc2)n1	7	1.1	17	8%	0.98	i
CN(C(=O)CN1CCC(NC(=O)C2CCCCC2)CC1)C1CCCCC1	0	1.1	8	8%	1	i
O=C(Nc1ccc(-c2noc(COc3ccccc3Cl)n2)cc1)c1ccco1	3	1	32*	12%	0.8	i
CCCCn1c(-c2ccccc2)nc2c(=O)n(C)c(=O)[nH]c21	2	3.7*	7	5%	1	x
CCOc1cccc(OCCOCCN2CCCC2)c1	45*	1	5	6%	1	i
CCOC(=O)c1c(NC(=O)c2nc3n(n2)C(C(F)F)CC(C)N3)sc2c1CCCC2 (stereo not drawn)	6	5.1*	17	12%	1.1	x
Cc1c(Cl)cccc1NC(=O)c1cc(C2CC2)on1	10	1	12	10%	1.1	i
